Measured values as given in PubChem BioAssay AID1159580 (chemical genetic matrix, 2015).
Values joined by “and” are separate entries in the source; they are usually repeats but may differ in a detail not shown here. Equal entries are not always repeated. The campaign covered roughly 5,500 compounds. About 2,000 (36%) were called active. Inconclusive results (about 18%) are left out. Cut-off read from the data, not from the text of the source: active = normalized growth mostly below about 0.91 (no sharp cut-off); inconclusive = no clear call, values can overlap the other calls; inactive = mostly above about 0.92. This is one part of the list.

Experiment: chemical genetic growth profiling, strain panel (AID 1159580);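 note: tested at 20 µM; growth read once vehicle control cultures reached saturation at 30 °C; 1 = growth at the plate median or of vehicle wells; lower values mean less growth of the strain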
Details: S. cerevisiae deletion strains, growth OD

Measured: normalized growth

COc1ccc(C2C(=O)c3ccccc3C2=O)cc1
inactive: locus YAL013W, strain DEP1, active compounds read low 0.997 | locus YAL021C, strain ccr4, active compounds read low 1.01 | locus YAL026C, strain drs2, active compounds read low 0.983 | locus YAL030W, strain snc1, active compounds read low 1 | locus YBL061C, strain skt5, active compounds read low 1.01 | locus YBR009C, strain hhf1, active compounds read low 0.998 | locus YBR021W, strain FUR4, active compounds read low 1.01 | locus YBR023C, strain chs3, active compounds read low 1.01 | locus YBR171W, strain sec66, active compounds read low 0.978 | locus YBR229C, strain ROT2, active compounds read low 1 | locus YBR231C, strain swc5, active compounds read low 1.02 | locus YBR279W, strain paf1, active compounds read low 1.01 | locus YCL011C, strain gbp2, active compounds read low 0.979 | locus YCL016C, strain dcc1, active compounds read low 1.03 | locus YCL029C, strain bik1, active compounds read low 0.983 | locus YCL069W, strain vba3, active compounds read low 0.986 | locus YCR088W, strain abp1, active compounds read low 0.999 | locus YDL005C, strain med2, active compounds read low 1.02 | locus YDL035C, strain GPR1, active compounds read low 1.01 | locus YDL040C, strain nat1, active compounds read low 1.02 | locus YDL074C, strain BRE1, active compounds read low 0.994 | locus YDL101C, strain DUN1, active compounds read low 1 | locus YDL185W, strain tfp1, active compounds read low 0.921 | locus YDL192W, strain arf1, active compounds read low 0.988 | locus YDR001C, strain nth1, active compounds read low 0.964 | locus YDR069C, strain doa4, active compounds read low 1.01 | locus YDR101C, strain arx1, active compounds read low 1.03 | locus YDR137W, strain rgp1, active compounds read low 0.978 | locus YDR150W, strain NUM1, active compounds read low 0.988 | locus YDR159W, strain sac3, active compounds read low 1.01 | locus YDR162C, strain NBP2, active compounds read low 1.02 | locus YDR195W, strain ref2 1.09 | locus YDR297W, strain sur2, active compounds read low 0.993 | locus YDR318W, strain mcm21, active compounds read low 0.993 | locus YDR334W, strain swr1, active compounds read low 0.983 | locus YDR335W, strain msn5, active compounds read low 1.02 | locus YDR388W, active compounds read low 1.01 | locus YDR392W, strain spt3, active compounds read low 1.02 | locus YDR502C, strain sam2, active compounds read low 0.998 | locus YEL003W, strain gim4, active compounds read low 0.993 | locus YEL037C, strain rad23, active compounds read low 0.994 | locus YEL061C, strain CIN8 (second series), active compounds read low 0.975 | locus YEL061C, strain CIN8, active compounds read low 0.98 | locus YER015W, strain faa2, active compounds read low 1.01 | locus YER016W, strain bim1, active compounds read low 0.995 | locus YER110C, active compounds read low 0.985 | locus YER111C, strain swi4, active compounds read low 0.994 | locus YER155C, strain BEM2 (second series), active compounds read low 0.993 | locus YER155C, strain BEM2, active compounds read low 0.998 | locus YER167W, strain BCK2, active compounds read low 1 | locus YFR010W, strain ubp6, active compounds read low 1.02 | locus YGL078C, strain dbp3, active compounds read low 0.99 | locus YGL086W, strain mad1, active compounds read low 1.01 | locus YGL167C, strain pmr1, active compounds read low 1 | locus YGL173C, strain kem1, active compounds read low 1.02 | locus YGL227W, strain vid30, active compounds read low 0.974 | locus YGL240W, strain doc1, active compounds read low 1.02 | locus YGL248W, strain PDE1, active compounds read low 1 | locus YGL253W, strain hxk2, active compounds read low 1.01 | locus YGR078C, strain PAC10, active compounds read low 0.998 | locus YGR135W, strain pre9, active compounds read low 0.963 | locus YGR252W, strain gcn5, active compounds read low 0.956 | locus YHR013C, strain ard1, active compounds read low 1.02 | locus YHR027C, strain rpn1, active compounds read low 1.01 | locus YHR030C, strain SLT2, active compounds read low 0.977 and 0.898 | locus YHR079C, strain IRE1 (second series), active compounds read low 0.991 | locus YHR079C, strain IRE1, active compounds read low 0.857 | locus YHR094C, strain hxt1, active compounds read low 0.999 | locus YHR129C, strain ARP1, active compounds read low 1.01 | locus YHR142W, strain chs7, active compounds read low 1.02 | locus YHR200W, strain rpn10, active compounds read low 0.995 | locus YIL066C, strain RNR3, active compounds read low 0.996 | locus YIL073C, strain SPO22, active compounds read low 0.977 | locus YIL125W, strain kgd1, active compounds read low 0.997 | locus YIR030C, strain dcg1, active compounds read low 0.987 | locus YJL092W, strain hpr5, active compounds read low 0.969 | locus YJL095W, strain BCK1 (second series), active compounds read low 0.981 | locus YJL095W, strain BCK1, active compounds read low 1 and 0.908 | locus YJL115W, strain asf1, active compounds read low 0.998 | locus YJL129C, strain trk1, active compounds read low 1.02 | locus YJL134W, strain LCB3, active compounds read low 1 | locus YJL154C, strain vps35, active compounds read low 0.99 | locus YJL164C, strain tpk1, active compounds read low 0.999 | locus YJL166W, strain qcr8, active compounds read low 1.01 | locus YJL168C, strain set2, active compounds read low 1.02 | locus YJL187C, strain SWE1 (second series), active compounds read low 0.998 | locus YJR043C, strain POL32, active compounds read low 1
